According to PubChem BioAssay:
Values without a mark were called inactive. Calls of active or inactive are those of the source. Unless noted, no stated cut-off is given here; in the data, active means inhibition above about 28%; inactive means the rest.

Legend:
[1] = StAR promoter reporter inhibitors, counter-screen for LRH-1 inverse agonist project, cell-based, luminescence, high throughput (AID 651611); settings: StAR promoter luciferase reporter counterscreen, at 3.6 µM, hits give high values
[2] = target: Nuclear receptor subfamily 5 group A member 2 (Homo sapiens) (UniProt O00482); experiment: LRH-1 (NR5A2) inverse agonists, retest, confirmation, cell-based, luminescence (AID 651613; in the data active means inhibition above about 42%;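 further: HEK293T cells co-transfected with LRH-1 and StAR promoter luciferase reporter; 0% = vehicle wells and 100% = parental cells lacking receptor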); settings: cell-based LRH-1 luciferase reporter, inverse agonism; at 3.6 µM; hits give high values
[3] = target: Steroidogenic factor 1 (Homo sapiens) (UniProt Q13285); experiment: SF1 (NR5A1) inverse agonists, counter-screen for LRH-1 inverse agonist project, cell-based, luminescence, high throughput (AID 651614; in the data active means inhibition above about 44%;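 further: cells cotransfected with StAR promoter reporter and SF1 expression vector; 0% = vehicle on cells with receptor and 100% = vehicle on cells lacking receptor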); settings: cell-based SF1 luciferase reporter, at 3.6 µM, hits give high values
[4] = VP16 transactivation reporter inhibitors, counter-screen for LRH-1 inverse agonist project, cell-based, luminescence, high throughput (AID 651615; in the data active means inhibition above about 33%); settings: Gal4-VP16 luciferase reporter cells, at 3.6 µM, hits give high values
[5] = test system: transactivating tegument protein VP16 (Human herpesvirus 1); experiment: VP16 transactivation reporter inhibitors, counter-screen for SRC2 inhibitor project, cell-based, luminescence, single concentration (AID 652007; in the data active means inhibition above about 36%); settings: cell-based VP16 transactivation luciferase reporter, at 8.9 µM, hits give high values
[6] = target: Nuclear receptor coactivator 2 (Homo sapiens) (UniProt Q15596); experiment: SRC2 coactivator transcriptional activity inhibitors, confirmation, cell-based, luminescence, HEK293, triplicate (AID 652008;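 active means mean inhibition above 46.5%, the solvent-only control mean plus 3 SD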;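 further: 0% = DMSO-treated cells and 100% = Gossypol at 36 µM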); settings: HEK293 GAL4-SRC2 luciferase reporter, at 8.9 µM, hits give high values
Sequence of Nuclear receptor coactivator 2 (Homo sapiens) (Q15596 whole entry, looked up, the tested form may be a part): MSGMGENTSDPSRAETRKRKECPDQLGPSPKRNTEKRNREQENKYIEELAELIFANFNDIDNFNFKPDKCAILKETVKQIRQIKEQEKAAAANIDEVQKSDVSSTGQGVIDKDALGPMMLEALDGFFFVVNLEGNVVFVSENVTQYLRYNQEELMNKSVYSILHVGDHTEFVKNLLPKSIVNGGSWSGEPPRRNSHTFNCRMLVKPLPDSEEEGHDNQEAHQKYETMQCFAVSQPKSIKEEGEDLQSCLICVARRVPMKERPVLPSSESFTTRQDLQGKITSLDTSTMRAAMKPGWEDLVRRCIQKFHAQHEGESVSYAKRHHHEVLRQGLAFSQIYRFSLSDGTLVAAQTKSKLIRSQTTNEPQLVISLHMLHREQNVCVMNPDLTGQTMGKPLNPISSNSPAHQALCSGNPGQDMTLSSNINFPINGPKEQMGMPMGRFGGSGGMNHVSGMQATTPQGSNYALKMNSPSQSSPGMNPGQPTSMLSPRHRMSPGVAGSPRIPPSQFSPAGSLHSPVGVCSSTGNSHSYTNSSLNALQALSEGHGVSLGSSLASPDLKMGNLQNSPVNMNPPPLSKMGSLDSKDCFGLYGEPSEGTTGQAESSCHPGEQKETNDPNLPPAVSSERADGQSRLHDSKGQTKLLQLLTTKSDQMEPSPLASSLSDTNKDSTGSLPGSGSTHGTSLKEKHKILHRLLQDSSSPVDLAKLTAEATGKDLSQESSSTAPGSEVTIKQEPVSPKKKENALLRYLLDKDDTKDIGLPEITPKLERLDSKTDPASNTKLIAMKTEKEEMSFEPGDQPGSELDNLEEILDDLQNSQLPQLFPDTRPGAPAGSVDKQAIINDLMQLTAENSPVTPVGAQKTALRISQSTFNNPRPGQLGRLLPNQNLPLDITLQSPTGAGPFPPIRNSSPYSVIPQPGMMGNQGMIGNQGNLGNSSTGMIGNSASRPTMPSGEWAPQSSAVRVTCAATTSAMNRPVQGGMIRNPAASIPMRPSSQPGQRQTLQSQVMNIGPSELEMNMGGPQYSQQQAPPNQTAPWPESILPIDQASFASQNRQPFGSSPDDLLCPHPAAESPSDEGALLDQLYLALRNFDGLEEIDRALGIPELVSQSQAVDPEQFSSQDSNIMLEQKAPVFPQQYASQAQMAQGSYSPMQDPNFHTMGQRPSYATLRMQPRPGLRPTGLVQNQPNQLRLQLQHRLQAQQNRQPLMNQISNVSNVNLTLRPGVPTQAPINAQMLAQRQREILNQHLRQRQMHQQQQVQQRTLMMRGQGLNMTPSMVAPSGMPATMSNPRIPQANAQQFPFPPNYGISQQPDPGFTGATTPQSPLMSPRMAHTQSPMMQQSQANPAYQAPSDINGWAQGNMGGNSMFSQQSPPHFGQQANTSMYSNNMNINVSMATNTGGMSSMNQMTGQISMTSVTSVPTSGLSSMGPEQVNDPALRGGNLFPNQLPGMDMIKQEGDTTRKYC

Sequence of Nuclear receptor subfamily 5 group A member 2 (Homo sapiens) (O00482 whole entry, looked up): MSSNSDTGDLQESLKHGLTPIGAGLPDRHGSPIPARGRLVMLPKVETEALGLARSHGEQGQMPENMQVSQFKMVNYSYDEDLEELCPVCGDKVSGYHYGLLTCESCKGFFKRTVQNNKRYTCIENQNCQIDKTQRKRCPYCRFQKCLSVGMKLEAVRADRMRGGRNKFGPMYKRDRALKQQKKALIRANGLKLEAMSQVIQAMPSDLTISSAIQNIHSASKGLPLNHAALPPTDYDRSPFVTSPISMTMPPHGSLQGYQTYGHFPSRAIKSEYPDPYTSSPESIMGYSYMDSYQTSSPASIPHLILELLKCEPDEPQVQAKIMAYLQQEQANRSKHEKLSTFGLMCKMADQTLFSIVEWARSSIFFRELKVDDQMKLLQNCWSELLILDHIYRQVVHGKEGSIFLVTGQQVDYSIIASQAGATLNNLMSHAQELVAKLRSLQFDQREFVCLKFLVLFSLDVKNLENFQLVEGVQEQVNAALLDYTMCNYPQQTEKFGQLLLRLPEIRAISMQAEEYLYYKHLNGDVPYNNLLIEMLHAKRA
Sequence of Steroidogenic factor 1 (Homo sapiens) (Q13285 whole entry, looked up, the tested form may be a part): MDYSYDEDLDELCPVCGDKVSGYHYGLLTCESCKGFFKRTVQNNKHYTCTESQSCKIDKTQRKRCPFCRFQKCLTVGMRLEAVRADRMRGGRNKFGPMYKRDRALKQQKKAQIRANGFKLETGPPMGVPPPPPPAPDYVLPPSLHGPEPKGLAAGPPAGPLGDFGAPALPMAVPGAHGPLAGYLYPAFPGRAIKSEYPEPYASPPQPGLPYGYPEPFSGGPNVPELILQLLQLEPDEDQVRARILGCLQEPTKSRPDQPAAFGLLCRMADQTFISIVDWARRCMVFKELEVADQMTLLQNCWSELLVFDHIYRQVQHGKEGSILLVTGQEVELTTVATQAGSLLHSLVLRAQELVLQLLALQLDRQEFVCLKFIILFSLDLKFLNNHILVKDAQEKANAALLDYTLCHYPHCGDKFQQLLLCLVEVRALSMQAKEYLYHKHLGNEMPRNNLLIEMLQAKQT

Structure (SMILES) | inhibition [1] | inhibition [2] | inhibition [3] | inhibition [4] | inhibition [5] | inhibition [6]
CC1C/C(=C\c2cccnc2)C(=O)/C(=C/c2cccnc2)C1 (stereo not given) | 61.9% (active) | 100% (active) | 95.6% (active) | 91.5% (active) | 98% (active) | 93.9% (active)
O=C(CCl)N(c1ccccc1)c1c[nH]c2ccccc12 | 62.4% (active) | 55.8% (active) | 38.5% | 18.8% | 21.6% | 17.9%
CC(C)(C)C(=O)Nc1cc2nn(-c3ccccc3)nc2cc1Cl | 48.3% (active) | 19.3% | 43.6% (active) | 50.1% (active) | 88.2% (active) | 90.3% (active)
Cc1ccc(NC(=O)C2=C(c3ccccc3)S(=O)(=O)CCS2(=O)=O)cc1 | 11% | -4.23% | 30.3% | 48.5% (active) | 92.8% (active) | 96.9% (active)
Cc1ccnc2c1ccc1cccnc12 | 82.7% (active) | 108% (active) | 67.4% (active) | 65.5% (active) | -9.35% | 29%
Brc1ccc2ncnc(NCc3ccccc3)c2c1 | 30.5% (active) | 72.4% (active) | 59.9% (active) | 80.8% (active) | 21.7% | 54.5% (active)
COc1ccc(/C=C/c2nc3ccccc3c(=O)o2)cc1 | 38.6% (active) | -49.3% | 37.2% | -63% | 38.4% (active) | 84.3% (active)
COc1cccc(C2=CC(=O)CC(C)(C)C2)n1 | 9.54% | 61.3% (active) | 58.1% (active) | 45.9% (active) | -6.05% | 32.9%
CCC(C(=O)NCc1ccccc1)n1c(CSCCOc2ccccc2)nc2ccccc21 (stereo not given) | 21.1% | 21.6% | 25.1% | 29% | 19.5% | 78.3% (active)
COc1ccc(-c2noc(CCCC(=O)NC3CCCC3)n2)cc1 | 15.1% | 59.7% (active) | 60.5% (active) | 34.5% (active) | 48.8% (active) | 53.7% (active)
N#CC(=C1C=CC(=NO)C(Cl)=C1)c1ccccc1 | 26% | 41.8% (active) | 61.3% (active) | 22.2% | -5.64% | 20.3%
O=C(NCCOc1cccnc1)c1ccc(OC2CCN(Cc3ccccn3)CC2)cc1 | 90.8% (active) | 105% (active) | 97.6% (active) | 87.7% (active) | 15.9% | 56.5% (active)
Cc1cc(C)n2c(Nc3ccc4c(c3)OCCO4)c(-c3cc4ccccc4o3)nc2n1 | -27.7% | -26.8% | -6.96% | 0.38% | -60.9% | -12.5%
Cn1cnc([N+](=O)[O-])c1Oc1ccc2ccccc2c1 | 38.9% (active) | 55.3% (active) | 54.8% (active) | 10.8% | 11.9% | 19.6%
COc1ccc(C)cc1NS(=O)(=O)c1ccc(-c2cnc(C3CC3)o2)cc1 | 41.5% (active) | 41.9% (active) | 58% (active) | 54.5% (active) | 6.98% | 34.7%
C=CC(=O)N1C/C(=C/c2ccc(Cl)cc2)C(=O)/C(=C\c2ccc(Cl)cc2)C1 | 17.8% | 84.7% (active) | 87.8% (active) | 65.8% (active) | 97% (active) | 88.4% (active)
O=C1C=CC2(C=C1)O[C@H](Cc1ccccc1)[C@@H](Cc1ccccc1)O2 | 37% (active) | 83.4% (active) | 73.2% (active) | 72.5% (active) | 94.4% (active) | 63.8% (active)
O=C(CCl)Nc1cc2[nH]c(=O)[nH]c2cc1Br | 71.3% (active) | 78.6% (active) | 79.1% (active) | 2.89% | 76.5% (active) | 74.7% (active)
CC(C)(C)c1ccc(Oc2ccc(NC(=O)C3CC=CCC3C(=O)O)cc2)cc1 (stereo not given) | 1.67% | 6.39% | 0.96% | 5.54% | 8.31% | 19.9%
Cc1ccc(-c2nc(NC(=O)c3nn(C)cc3[N+](=O)[O-])sc2C)cc1 | 18.9% | 21.2% | 32.2% | -0.37% | 35.3% | 50.5% (active)
